This is a sample that favours compounds with a hit; in the whole collection about 11% have one here.
HEK cytotox = HEK 293 cell cytotoxicity. HEK 293 viability, ATP luminescence (CellTiter-Glo), 48-72 h. Potency, µM (series often up to 115 µM), for the others: at the highest dose activity change, negative = cytotoxicity, hits mostly inhibitors. 94,000 compounds, 6.6% hits. AID 1345083; also: nearly all actives have a fitted effect of over 60% in size
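ATP-coupled CellTiter-Glo luminescence served as viability read-out, recorded 10 min after reagent addition at room temperature. HEK 293 cells, 250 cells/well, had been incubated with pintool-transferred compound for 48 or 72 hr at 37 degree Celsius.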
NPR1 antag = antagonists of human natriuretic peptide receptor Npr1; HEK293 hNpr1 GloSensor cGMP, ANP-stimulated luminescence; Potency, µM (titrated, usually from 46.3 µM), for inactives: at the top dose activity change, negative = inhibition, most hits filed as inhibitors; 76,000 compounds, 1.6% hits; calls by dose curve; also: nearly all actives have a fitted effect of over 60% in size
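HEK293 cells stably expressing human Npr1 and cGMP GloSensor pGS-40F, loaded 2 h with 2% GloSensor reagent, given compound 30 min at room temperature. Luminescence read before and 20 min after 0.1 nM hNppA.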
Luciferase inh = blocks purified firefly luciferase enzyme activity. AID 1347043. Potency, µM (top dose mostly 115 µM), hits mostly inhibitors. P08659. 76,000 compounds, 2.5% hits. purified P. pyralis luciferase, luminescence, biochemical; also: nearly all actives have a fitted effect of over 65% in size
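Purified 10nM P. pyralis luciferase with 10uM D-luciferin and 10uM ATP in 50mM Tris acetate pH 7.5, 10mM Mg acetate, 0.01% Tween-20, 0.05% BSA. qHTS titration; luminescence read by CCD imager.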
NIH3T3 tox = cytotoxic compounds in NIH 3T3 cells; NIH 3T3 viability, CellTiter-Glo ATP luminescence, 48-72 h; Potency, µM (series often up to 96.7 µM), inactives show at the top dose activity change, negative = cytotoxicity, hits mostly inhibitors; 94,000 compounds, 4.3% hits; also: nearly all actives have a fitted effect of over 55% in size
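ATP-dependent luminescence (CellTiter-Glo) served as the viability signal for NIH 3T3 cells treated with compound for 48 or 72 hr at 37 °C.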
Active calls of the source: *; i = inactive; ? = inconclusive; · = no result given; [ ] = another dose, or the depositor's remark. Unless noted, calls follow the shape of the dose curve; as a rule, active = well fitted curve in the direction sought with a large enough effect; inconclusive = small, poorly fitted or top-dose-only effect, or another doubt; inactive = no such curve, though single readings can be large; an effect the other way counts as inactive or inconclusive. % is scaled to controls: 0 for no effect and ±100 for the full control effect; potency is read from the fitted curve at half-maximal effect.

SMILES	HEK cytotox	NPR1 antag	Luciferase inh	NIH3T3 tox
COc1cc(CN2C[C@@H](CO)[C@H](c3ccncc3)C2)ccc1F	-15%	-1%	i	-25%
COc1ccc(Cn2c3c(c(=O)n2Cc2ccccc2)CCN(C(=O)c2ccnn2C)C3)cc1	3%	-1%	i	35µM*
COC(=O)[C@@H]1Cc2c([nH]c3ccccc23)[C@H]2C[C@H](N3CCCCC3)C[C@@H](c3ccccc3F)N21	?	3%	i	28µM*
CC1CCC(NC(=O)c2cc(-c3ccc[nH]3)n[nH]2)CC1 (centres undefined)	5%	5%	?	0%
COc1ccccc1-c1ccnc(-c2nnc(C)n2Cc2ccccc2)c1	71µM*	-1%[70.6 µM]	?	?
Cn1nc(-c2cccc(F)c2)c(N2CCCCC2)c1NC(=O)NCc1ccccc1	28µM*	·	·	22µM*
O=C(c1ccc(-c2cncnc2)cc1)N1CCC(C(=O)N2CCOCC2)CC1	1%	·	·	-11%
O=C(c1ccc2c(c1)OCO2)N1CCN(c2cc(-c3ccc(F)cc3)[nH]n2)CC1	?	?	i	14µM*
COc1ccccc1OC1CCN(Cc2cc3n(n2)CCNC3)CC1	-8%	2%	i	-6%
COc1ccc(Cn2c3c(c(=O)n2Cc2ccccc2)CCN(C(=O)CCc2cccnc2)C3)cc1	i	4%	i	6.3µM*
O=C1c2cnc(-c3cccc(C(F)(F)F)c3)nc2OCCN1Cc1ccccc1	?	-4%[70.6 µM]	?	?
CNC(=O)CCn1ncc2cc(OCc3ccccc3-c3cncc(OC)c3)ccc21	79µM*	-11%[70.6 µM]	22µM*	?
CN(Cc1cccc(-n2cccn2)c1)Cc1nc(-c2cccs2)no1	79µM*	-8%	i	-24%
O=C(COc1ccccc1)N[C@H]1CO[C@H]2[C@@H]1OC[C@@H]2Nc1nccc(-c2ccco2)n1	?	-1%[70.6 µM]	i	89µM*
COc1ccccc1Oc1ncccc1CNC1CCCC1	-23%	-1%	i	1%
CC(C)(C)OC(=O)N1CC(Nc2ccc(Oc3ccccc3)cc2)C1	89µM*	·	·	?
CN1CCC(C(=O)N2Cc3ccccc3CC3(CCCN(Cc4ccccn4)C3)C2)CC1 (centres undefined)	i	·	·	0%
O=C(c1cnn2c1CCCC2)N1CCC(c2[nH]ncc2-c2ccccc2)CC1	?	-24%	i	?
COc1ccccc1CC(=O)N1CCCc2ncc(C(=O)Nc3ccccn3)cc21	?	-3%[70.6 µM]	i	-5%[138 µM]
COc1cccc(NC(=O)Cn2c(=O)c(-c3noc(C)n3)c3n(c2=O)CCCC3)c1	-8%	0%	i	-9%
O=C(OCc1ccccc1)N1CCOCC12CCN(Cc1c[nH]c3ccccc13)CC2	56µM*	-21%[70.6 µM]	i	35µM*
COc1cccc(N2C(=O)NC(=NC3CCCCC3)C23CCN(Cc2ccc(F)cc2)CC3)c1	-15%	·	·	0%
O=c1c2nc(NCc3ccccc3)ccc2ncn1Cc1ccccn1	?	5%[70.6 µM]	i	79µM*

Bioassay records: PubChem BioAssay, National Center for Advancing Translational Sciences (NCATS)
